Assay outcomes from PubChem BioAssay.
DT40 TDP1 CPT: growth inhibition of DT40 Tdp1-/-;hTDP1 cells with camptothecin (screen for TDP1 inhibitors); 420,000 tested, 12% active; Potency, µM (highest dose often 46.2 µM), for the others: at the top dose activity change, negative = growth inhibition, usual class: inhibitors; chicken DT40 Tdp1-/-;hTDP1 cells + 20 nM CPT, ATP luminescence, 48 h; note: potency is the fitted concentration of half-maximal effect; % is set by controls: 0 for no effect and ±100 for the full control effect; nearly all actives have a fitted effect of over 55% in size
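Chicken DT40 Tdp1-/- cells stably complemented with human TDP1 were seeded at 400 cells/well in medium containing 20 nM camptothecin, exposed to pin-transferred compounds, and grown at 37 °C for at least 48 hr. Viability was read as ATP luminescence.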
TDP1 cell noCPT: qHTS for Inhibitors of human tyrosyl-DNA phosphodiesterase 1 (TDP1): qHTS in cells in absence of CPT; DT40 Tdp1-/- hTDP1 cells, no CPT, ATP luminescence, 48 h; Potency, µM (highest dose often 46.2 µM), without a hit: at the highest dose activity change, negative = growth inhibition, hits mostly inhibitors; 420,000 tested, 15% active; note: potency is the fitted concentration of half-maximal effect; % is set by controls: 0 for no effect and ±100 for the full control effect; nearly all actives have a fitted effect of over 55% in size
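Chicken DT40 Tdp1-/- cells stably complemented with human TDP1 were seeded at 400 cells/well with DMSO in place of 20 nM camptothecin. After compound pinning, cells grew at least 48 hr at 37 °C; viability read by CellTiter-Glo luminescence.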
HepG2 viability: counter-screen for TGF-b inhibitors: cytotoxicity in HepG2 cells; HepG2 CAGA-GFP viability, ATP luminescence, 18 h; Potency, µM (doses to about 46.1 µM), inactives show at the top dose activity change, negative = cytotoxicity, actives largely listed as cytotoxic; 410,000 tested, 0.76% active; note: potency is the fitted concentration of half-maximal effect
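CellTiter-Glo luminescence gave cytotoxicity after 18 hours at 37 degrees C. The cells were HepG2 CAGA-GFP in 1% FBS DMEM, stimulated with 500 pg/mL TGF-beta after compound addition. %Activity was normalised to no-cell wells (complete cell-killing) and DMSO (no toxicity), and curves were fitted and classified.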
IL1B secr inh: inhibitors of inflammasome signaling (IL-1 beta secretion); THP-1 LPS/ATP IL-1B secretion, AlphaLISA, 16 h; active compounds read low; activity change, % at 57.5 µM; 360,000 tested, 4.7% active; AID 743279; in the data active = activity change below about -50%; inconclusive = mostly about -30% to -49%; note: % is set by controls: 0 for no effect and ±100 for the full control effect
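Secreted IL-1B measured by AlphaLISA bead assay after 16 h compound exposure of THP-1 cells; compounds (final up to 57.5 uM) added 1 h before LPS (250 ng/mL) and ATP (1.25 mM) stimulation; lower signal means less secretion.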
TGFb SMAD3 inh: TGF-b pathway inhibition; HepG2 CAGA-GFP TGF-b/SMAD3 reporter, GFP fluorescence, 18 h; TGF-beta stimulated, 500 pg/mL final; Potency, µM (series often up to 46.1 µM), inactives show top-dose activity, negative = inhibition, usual class: inhibitors; 410,000 tested, 1.2% active; AID 588855; note: potency is the fitted concentration of half-maximal effect; % is set by controls: 0 for no effect and ±100 for the full control effect; nearly all actives have a fitted effect of over 65% in size
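TGF-beta reporter screen: HEPG2 CAGA-GFP, 1% FBS, 500 pg/mL TGF-beta final, 18 h; per-cell GFP summed per well; curves fitted and categorized by class.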
TDP1 inh: inhibitors of human tyrosyl-DNA phosphodiesterase TDP1 | AID 485290 | Potency, µM (top dose mostly 130 µM), for the others: at the highest dose activity change, negative = inhibition, usual class: inhibitors | 350,000 tested, 0.28% active | recombinant TDP1, AlphaScreen DNA substrate cleavage; note: potency is the fitted concentration of half-maximal effect; % is set by controls: 0 for no effect and ±100 for the full control effect; nearly all actives have a fitted effect of over 40% in size
Target sequence (Q9NUW8 whole entry, looked up): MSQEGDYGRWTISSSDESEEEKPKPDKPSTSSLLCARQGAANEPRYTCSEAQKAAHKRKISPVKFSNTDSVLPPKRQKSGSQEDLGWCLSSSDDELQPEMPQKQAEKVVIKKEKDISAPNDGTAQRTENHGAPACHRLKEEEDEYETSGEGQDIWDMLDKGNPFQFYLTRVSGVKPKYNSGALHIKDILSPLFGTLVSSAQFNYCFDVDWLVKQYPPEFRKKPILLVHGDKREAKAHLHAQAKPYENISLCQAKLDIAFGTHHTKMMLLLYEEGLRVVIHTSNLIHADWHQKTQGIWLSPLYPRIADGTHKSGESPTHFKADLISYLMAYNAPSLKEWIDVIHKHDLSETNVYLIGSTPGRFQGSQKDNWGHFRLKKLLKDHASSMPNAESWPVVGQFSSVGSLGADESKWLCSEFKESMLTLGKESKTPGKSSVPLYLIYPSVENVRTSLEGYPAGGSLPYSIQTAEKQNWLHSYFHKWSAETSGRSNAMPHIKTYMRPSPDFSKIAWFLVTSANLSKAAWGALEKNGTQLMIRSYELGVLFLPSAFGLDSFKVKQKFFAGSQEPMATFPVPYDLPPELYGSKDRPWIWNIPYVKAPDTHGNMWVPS
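Compounds were preincubated with Tdp1 (1 nM final) for 15 min at room temperature before substrate (15 nM final) started a 5 min reaction; beads (10 ug/ml final) were then added for 10 min before AlphaScreen detection.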
* marks the source's active call; other numbers are inactive results; ? = inconclusive; · = no result shown. The list is not random: actives were taken first. Their share in the collection is about 18%. Unless noted, calls come from the whole dose curve; as a rule, active = well fitted curve in the direction sought with a large enough effect; inconclusive = small, poorly fitted or top-dose-only effect, or another doubt; inactive = no such curve, though single readings can be large; an effect the other way counts as inactive or inconclusive.

SMILES | DT40 TDP1 CPT | TDP1 cell noCPT | HepG2 viability | IL1B secr inh | TGFb SMAD3 inh | TDP1 inh
Cc1ccc(-n2c(=O)c3oc4ccccc4c3n(Cc3cccc(F)c3)c2=O)cc1C | 26µM* | ? | -7% | · | ? | 0%
Fc1ccc(C(NCCc2ccc(Cl)cc2)c2nnc(-c3ccccc3)o2)c(Cl)c1 (stereo not given) | ? | ? | -7% | · | ? | 2%
CC(=O)NC(Cc1ccc(F)cc1)C(=O)NC1CCN(C(=O)Nc2ccc(F)cc2)CC1 (stereo not given) | -2% | 1% | -3% | 15 | 24% | 0%
CC(C)S(=O)(=O)N1CCN(c2nc(-c3cccs3)nc3ccccc23)CC1 | 11µM* | 18µM* | · | · | · | 0%
Cc1ccc(NC(=O)C2CC2C)cc1S(=O)(=O)N1CCOCC1 (stereo not given) | -6% | -21% | 6% | 11 | 0% | ·
O=C(Nc1ccccc1C(=O)O)c1cccc(NC(=O)c2ccc(Br)o2)c1 | -7% | 1.6µM* | -42% | -6 | -26% | 0%
O=C(O)c1ccc(N=Nc2c(O)ccc3ncccc23)cc1 | 4.1µM* | 2.9µM* | -6% | 19 | -1% | ·
COc1ccccc1OCC(=O)Nc1cccc(-c2nnc(-c3ccco3)o2)c1 | ? | 21µM* | -8% | -2 | 26% | -3%
COc1ccc([C@H]2/C=C\CN(C(=O)C3CCCC3)[C@@H](C)C(=O)N2Cc2ccc(F)cc2)cc1 | 13µM* | 7.3µM* | -12% | 22 | -10% | ·
O=C1c2[nH]nc(-c3ccc(F)cc3)c2C(c2ccccc2F)N1c1ccccc1 (stereo not given) | ? | 21µM* | -105% | · | ? | ·
COc1cccc(NC(=O)c2ccnc(N3CCC(C(=O)NCc4ccccc4OC)CC3)c2)c1 | ? | -23% | 2% | -11 | 10% | 3%
C=C[C@H]1C(C(=O)OCC)=CC[C@@H](c2ccccc2)N1S(=O)(=O)c1ccc(C)cc1 | 23µM* | 21µM* | -34% | 13 | -29% | ·
C=CCN(CC=C)S(=O)(=O)c1ncn[nH]1 | -9% | -2% | 7% | 12 | 15% | 40µM*
COc1ccccc1C(=O)NC(=O)COC(=O)CCNS(=O)(=O)c1ccccc1 | ? | -18% | 6% | 17 | -12% | -5%
COc1ccccc1CNc1ncc(-c2ccc(F)cc2)n1C | ? | ? | -28% | -18 | -4% | ·
Cc1ccccc1NC(=O)NC1(C(=O)NCC2CCCO2)CCCCC1 (stereo not given) | 6% | -2% | -1% | -7 | -2% | ·
COc1ccc2c(c1)c1nnc(SCCN3CCOCC3)nc1n2C | ? | 16µM* | · | · | · | ·
